High-throughput results from PubChem.
In the library only some 10% were active in any assay of this set; here they are far more common.
Six1-Eya2 inh = blocks human Six1 binding to Eya2; Q15475+O00167; AlphaScreen GST-Six1/His-Eya2 binding, biochemical; stronger effect = lower value; 360,000 tested, 0.56% active; activity change, % (no concentration beside the values); in the data active = activity change below about -65%; inconclusive = mostly about -30% to -63%
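Homogeneous AlphaScreen proximity assay pairing GST-Six1 with His-tagged Eya2 (added as 5X mix: 250 nM and 500 nM) in 50 mM Tris pH 8.0, 300 mM NaCl, 1 mM TCEP. Glutathione donor and nickel acceptor beads; 1 h, 37 °C, dark.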
BAZ2B block = inhibitors of human BAZ2B bromodomain; AlphaScreen BAZ2B-H3K14Ac peptide displacement; Potency, µM (series often up to 114 µM), hits mostly inhibitors; 360,000 tested, 4.4% active; AID 504333; note: nearly all actives have a fitted effect of over 60% in size
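Complex of BAZ2B and biotin-H3K14Ac (50 nM apiece) forms over 30 min at RT, then faces library compounds up to 110 uM for another 30 min; AlphaScreen beads added, 20 min dark incubation, luminescence read.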
JMJD2A Tudor = JMJD2A Tudor domain (human) inhibition; O75164; AlphaScreen JMJD2A-Tudor / H3K4me3 peptide binding; Potency, µM (titrated, usually from 114 µM), most hits filed as inhibitors; 390,000 tested, 4.4% active; AID 504339; note: nearly all actives have a fitted effect of over 50% in size
CtBP-E1A inh = CtBP/E1A binding inhibition; activity change, % (no concentration beside the values); 340,000 tested, 0.49% active; AlphaScreen GST-E1A/His-CtBP binding, 1536-well; stronger effect = lower value; in the data active = activity change below about -65%; inconclusive = mostly about -30% to -63%
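Protein mix (5X: 125 nM each GST-E1A, His-CtBP) was incubated with pinned compound 2 h at 37 deg C in dark, in 50 mM Tris pH 8.0 buffer with 300 mM NaCl. Glutathione donor and nickel acceptor beads followed; AlphaScreen signal read after 1 h.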
G9a block = inhibitors of human histone lysine methyltransferase G9a | Q96KQ7 | 350,000 tested, 8.8% active | Potency, µM (highest dose often 102 µM), usual class: inhibitors | G9a H3K9 monomethylation, AlphaScreen, 2 h | AID 504332; note: nearly all actives have a fitted effect of over 75% in size
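Using a bead-based AlphaScreen, monomethylated H3K9 product from 2 h room-temperature reactions (G9a 20 nM, peptide 500 nM, SAM 20 uM) was detected with 0.5 ug/mL rabbit anti-H3K9me1 antibody.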
HP1b chromo inh = inhibitors of HP1-beta chromodomain binding to methylated histone tails. AlphaScreen HP1-beta / biotin-H3K9me3 peptide binding. 390,000 tested, 0.56% active. Potency, µM (top dose mostly 114 µM), usual class: inhibitors. P83916. AID 540317; note: nearly all actives have a fitted effect of over 70% in size
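AlphaScreen: HP1-beta (50 nM) preformed 30 min with biotin-H3(1-18)K9me3 peptide (50 nM) in PBS pH 7.4, 0.01% Tween-20. Compound added for 30 min at RT, then streptavidin donor/nickel chelate acceptor beads (10 ug/mL) for 30 min.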
Large screens that a line does not name were inactive; ! = not active in a repeat. Unless noted, calls come from the whole dose curve; as a rule, active = well fitted inhibition curve with a large enough effect; inconclusive = small, poorly fitted or top-dose-only effect; inactive = no such curve, though single readings can be large or run the other way.

C=CCOc1ccc(/C=C2\C(=N)N3N=C(S(=O)(=O)CC)SC3=NC2=O)cc1OC	BAZ2B block inconclusive
CC1(C)CC(NC(=O)c2ccccn2)CC(C)(C)N1O	BAZ2B block 50µM, JMJD2A Tudor inconclusive, G9a block inconclusive (no result: CtBP-E1A inh)
CC(C)CN(C(=O)COC(=O)CCSc1ccc(Cl)cc1)c1c(N)n(Cc2ccccc2)c(=O)[nH]c1=O	none (no result: BAZ2B block, JMJD2A Tudor, G9a block, HP1b chromo inh)
CCCOc1ccccc1/C=C(\C#N)C(=O)Nc1cccc(C)n1	G9a block 20µM
COc1ccccc1NS(=O)(=O)c1cccc2nsnc12	none (no result: G9a block)
Cc1[nH]n(-c2ccccc2)c(=O)c1C(c1cccc([N+](=O)[O-])c1)c1c(C)[nH]n(-c2ccccc2)c1=O	BAZ2B block 28µM, JMJD2A Tudor inconclusive, G9a block 35µM
O=c1c2sccc2n(Cc2cc(=O)n3ccccc3n2)c(=O)n1-c1cccc(C(F)(F)F)c1	none (no result: Six1-Eya2 inh, CtBP-E1A inh)
O=S(=O)(c1cccc(C(F)(F)F)c1)N1CCC(c2cc(-c3cccc4ccccc34)n[nH]2)CC1	BAZ2B block inconclusive, JMJD2A Tudor 39.8µM
COc1cc(NC(=O)c2ccccc2)c(OC)cc1NC(=O)CN1C(=O)N(C)C2(CCCCC2)C1=O	BAZ2B block inconclusive, JMJD2A Tudor inconclusive, G9a block 79µM
CNc1ccc(Br)cc(C(=O)/C=C/c2cccc(OC)c2OC)c1=O	BAZ2B block 40µM, G9a block 8.9µM
Cc1ccn(CCC(=O)O)n1	none (no result: G9a block)
O=C(c1ccccc1)[C@@H]1[C@@H]2C(=O)N(c3ccc(F)cc3)C(=O)[C@@H]2C2CCCN21 (some centres not stated)	JMJD2A Tudor inconclusive (no result: CtBP-E1A inh, G9a block)
S=c1[nH]nc(-c2cc(-c3ccccc3)n[nH]2)n1/N=C/c1cccc(Cl)c1	BAZ2B block 50µM, JMJD2A Tudor 40µM, G9a block 10µM, HP1b chromo inh inconclusive
CCc1cccc(NC(=O)CCn2nc(C)cc2C)c1	none (no result: Six1-Eya2 inh, CtBP-E1A inh)
Cc1ccccc1/C=N/N1CCN(c2ccccc2)CC1	Six1-Eya2 inh inconclusive, BAZ2B block 20µM, JMJD2A Tudor inconclusive, CtBP-E1A inh inconclusive, G9a block 28.2µM, HP1b chromo inh inconclusive
Cn1nnnc1Sc1ncnc2scc(-c3ccccc3S(C)(=O)=O)c12	none (no result: Six1-Eya2 inh, BAZ2B block, CtBP-E1A inh, G9a block, HP1b chromo inh)
CN(CC(=O)Nc1cccc2c1CCCC2)S(=O)(=O)c1ccccc1	none
CCN(CC)CCCn1c(=S)[nH]c2cc(OC)c(OC)cc2c1=O	JMJD2A Tudor inconclusive, G9a block inconclusive
O=C(NCCC(=O)N(Cc1ccco1)Cc1cccs1)c1ccc([N+](=O)[O-])cc1	BAZ2B block inconclusive, G9a block inconclusive
Cc1cc(C)nc(Nc2cccc3ccccc23)n1	none (no result: CtBP-E1A inh, G9a block)
O=C(COC(=O)C1CCN(c2ccc(C(F)(F)F)cn2)CC1)NCc1ccc(F)cc1	none
CC(/C=C/C(=O)NO)=C\[C@@H](C)C(=O)c1ccc(N(C)C)cc1	G9a block 16µM! (no result: Six1-Eya2 inh, BAZ2B block, JMJD2A Tudor, CtBP-E1A inh, HP1b chromo inh)
O=C(c1ccc2c3c(cccc13)CC2)C1CCCN(C(=O)c2cccnc2)C1 (configuration not stated)	G9a block inconclusive (no result: CtBP-E1A inh)
COc1cc(/C=N/NC(=O)C2C3CCCCC32C)cc(Br)c1O (configuration not stated)	JMJD2A Tudor inconclusive, G9a block inconclusive
COc1cccc(C(=O)OCCNC(=O)c2cccnc2)c1	G9a block 50µM
Cc1nn(C(C)C(=O)Nc2sc3c(c2C#N)CCCC3)c(C)c1[N+](=O)[O-] (configuration not stated)	G9a block inconclusive
CC1(C(=O)Nc2ccc3ccccc3c2)CCC(=O)N1CCc1c[nH]c2ccccc12 (configuration not stated)	none (no result: BAZ2B block, JMJD2A Tudor, G9a block, HP1b chromo inh)
CCC1=Nc2cc(C(=O)NC3CCCC3)ccc2Sc2ccc(Br)cc21	none (no result: Six1-Eya2 inh, CtBP-E1A inh)
COc1ccc(-c2nnc(SCC(=O)N/N=C/c3ccccc3C(=O)O)n2-c2ccc(Cl)cc2)cc1	none (no result: G9a block)
CCOC(=O)c1nc(Nc2cccc(C)c2)c2ccccc2n1	JMJD2A Tudor 50µM!
CCc1cc(C(=O)N(CCCOC)c2c(N)n(Cc3ccccc3)c(=O)[nH]c2=O)sc1C	G9a block 12.6µM
Cc1ccc(S(=O)(=O)NC(=O)C2(C)CCN2C(=O)Cc2ccc(C(C)(C)C)cc2)nc1 (configuration not stated)	none (no result: BAZ2B block, JMJD2A Tudor, G9a block, HP1b chromo inh)
S=c1[nH]c(-c2ccc(Cl)cc2)cs1	BAZ2B block 44.7µM, JMJD2A Tudor inconclusive, G9a block 35.5µM
COc1ccc(C(=O)N/N=C(\C)c2ccccn2)cc1OC	Six1-Eya2 inh -89, BAZ2B block 7.9µM, JMJD2A Tudor 22µM, CtBP-E1A inh -93 (no result: G9a block)
OC(COc1ccc2c(c1)OCO2)CN1CCCC1 (configuration not stated)	none
COc1ccc(C[C@@](C)(N)C(=O)O)cc1OC	none (no result: Six1-Eya2 inh, BAZ2B block, JMJD2A Tudor, CtBP-E1A inh, HP1b chromo inh)
